Where a name gives a salt, the structure may show the parent alone. ± gives the standard deviation or the standard deviation of the averaged measurements.
Experiments:
Settings in all cases: 25 µM; exposure: 24-48 hpf
[1] = tested on: Danio rerio Tg(wt1b:EGFP) embryo, pronephros; test: glomerular separation, fold change vs DMSO control; higher = glomeruli further apart (abnormal)
How it was run: (§1)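 From 24 to 48 hpf, at 28.5°C, dechorionated Tg(wt1b:EGFP) zebrafish embryos sat in HEPES-buffered E3 with 0.003% PTU carrying 25 μM compound and 0.5% DMSO. Their pronephroi were imaged dorsally in 96-well plates filled with agarose, using 470 nm light and 10 z-slices. A Fiji macro measured distances and angles between 16 reference points that were set manually on maximum projections, and any value more than 2 SD from its feature mean was excluded. Features are expressed as fold change relative to the mean of DMSO-treated embryos imaged on the same day.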

[2] = tested on: Danio rerio Tg(wt1b:EGFP) embryo, pronephros; test: glomerular width (mean of left and right), fold change vs DMSO control; higher = wider glomerulus
How it was run: as §1

[3] = tested on: Danio rerio Tg(wt1b:EGFP) embryo, pronephros; test: fraction of imaged embryos annotated as normal kidney; higher = less nephrotoxic; extreme values may be limits of the assay
How it was run: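 The read-out is the proportion of embryos in each treatment manually annotated as normal-kidney. Exposure ran from 24 to 48 hpf at 28.5°C in 12-well plates, using dechorionated Tg(wt1b:EGFP) zebrafish embryos in 5 mM HEPES-buffered E3 with 0.003% PTU, 0.5% DMSO and 25 μM compound. For imaging, larvae were anaesthetised with tricaine, positioned dorsally in agarose-filled 96-well plates and captured by widefield fluorescence (470 nm, 10 z-slices), with scoring done on maximum projections.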

[4] = tested on: Danio rerio Tg(wt1b:EGFP) embryo, pronephros; test: pronephric angle neck segment to proximal convoluted tubule (mean of left and right), fold change vs DMSO control; higher = larger pronephric angle
How it was run: as §1

Compound	glomerular separation [1]	glomerular width [2]	fraction of imaged embryos annotated as normal kidney [3]	pronephric angle neck segment [4]
C1N2CN3CN1CN(C2)C3 [Methenamine]	0.642 ± 0.2	0.975 ± 0.051	0.917	0.994 ± 0.029
CC(C)C(=O)c1c(C(C)C)nn2ccccc12 [Ibudilast]	0.785 ± 0.21	0.92 ± 0.051	1	1.01 ± 0.036
NC(=O)c1ncn([C@@H]2O[C@H](CO)[C@@H](O)[C@H]2O)n1 [Ribavirin]	0.913 ± 0.3	0.965 ± 0.025	0.75	0.985 ± 0.017
CC(C)COCC(CN(Cc1ccccc1)c1ccccc1)N1CCCC1 (stereo unspecified) [Bepridil hydrochloride]	0.94 ± 0.41	1.03 ± 0.03	0.818	0.993 ± 0.033
C[C@@H]1CCC[C@H](C)N1NC(=O)c1ccc(Cl)c(S(N)(=O)=O)c1 [Clopamide]	0.881 ± 0.2	1.01 ± 0.02	0.917	0.98 ± 0.051
CCOc1ccc(NC(C)=O)cc1 [Phenacetin]	1.14 ± 0.31	1.0834 ± 0.00038	0.667	0.946 ± 0.022
CC(C)(Sc1cc(C(C)(C)C)c(O)c(C(C)(C)C)c1)Sc1cc(C(C)(C)C)c(O)c(C(C)(C)C)c1 [Probucol]	0.815 ± 0.18	0.925 ± 0.06	1	0.928 ± 0.023
NC[C@@H]1O[C@@H](O[C@H]2[C@H](O)[C@@H](O[C@H]3O[C@H](CO)[C@@H](O)[C@H](N)[C@H]3O)[C@H](N)C[C@@H]2N)[C@@H](O)[C@H](O)[C@H]1O [Kanamycin A sulfate]	1.07 ± 0.33	1.01 ± 0.046	0.667	1.01 ± 0.052
CN(C)[C@@H]1C(O)=C(C(N)=O)C(=O)[C@@]2(O)C(O)=C3C(=O)c4c(O)cccc4[C@@](C)(O)[C@H]3[C@H](O)[C@@H]12 [Oxytetracycline dihydrate]	1.22 ± 0.44	0.955 ± 0.036	0.909	0.9153 ± 0.0078
Nc1cc(C(Cl)=C(Cl)Cl)c(S(N)(=O)=O)cc1S(N)(=O)=O [Clorsulon]	0.798 ± 0.23	0.948 ± 0.062	0.917	0.935 ± 0.044
CCN(CC)C(=O)Nc1ccc(OCC(O)CNC(C)(C)C)c(C(C)=O)c1 (stereo unspecified) [Celiprolol hydrochloride]	0.729 ± 0.21	1.03 ± 0.018	0.833	0.964 ± 0.046
COc1cccc2c1C(=O)c1c(O)c3c(c(O)c1C2=O)C[C@@](O)(C(=O)CO)C[C@@H]3O[C@H]1C[C@H](N)[C@H](O)[C@H](C)O1 [Doxorubicin hydrochloride]	1.19 ± 0.75	0.959 ± 0.11	0.75	0.9779 ± 0.0016
O=C1CCC(N2C(=O)c3ccccc3C2=O)C(=O)N1 (stereo unspecified) [Thalidomide]	0.439 ± 0.097	1.21 ± 0.078	0.917	0.748 ± 0.037
COC(=O)Nc1nc2cc(C(=O)c3ccc(F)cc3)ccc2[nH]1 [Flubendazol]	1.81 ± 0.69	0.934 ± 0.034	0.833	1.11 ± 0.15
COc1cc(C)nc(-n2nc(C)cc2OC)n1 [Epirizole]	1.39 ± 0.73	0.957 ± 0.021	0.75	1.03 ± 0.027
CSc1ccc2c(c1)N(CCC1CCCCN1C)c1ccccc1S2 (stereo unspecified) [Thioridazine hydrochloride]	1.12 ± 0.33	1.03 ± 0.047	0.75	0.9994 ± 0.0046
N=C(N)N1CCc2ccccc2C1 [Debrisoquin sulfate]	1.02 ± 0.24	0.9804 ± 0.0064	0.667	1.01 ± 0.01
COc1ccc(/C=C/C(=O)Nc2ccccc2C(=O)O)cc1OC [Tranilast]	2.14 ± 1.2	1.08 ± 0.049	0.583	1.139 ± 0.0021
COC(=O)Nc1nc2cc(C(=O)c3cccs3)ccc2[nH]1 [Nocodazole]	1.86 ± 0.67	0.523 ± 0.024	0	1.87 ± 0.13
CC(=O)OCC(=O)[C@@]1(O)[C@H](C)C[C@H]2[C@@H]3CCC4=CC(=O)C=C[C@]4(C)[C@@]3(F)[C@@H](O)C[C@@]21C [Dexamethasone acetate]	1 ± 0.25	1.252 ± 0.0072	1	1.02 ± 0.034

Compound	glomerular separation [1]	glomerular width [2]	fraction of imaged embryos annotated as normal kidney [3]	pronephric angle neck segment [4]
CC(CN(C)C)CN1c2ccccc2Sc2ccccc21 (stereo unspecified) [Trimeprazine tartrate]	0.739 ± 0.27	0.9878 ± 0.0068	0.833	1.01 ± 0.0053
CN(C)[C@@H]1C(O)=C(C(N)=O)C(=O)[C@@]2(O)C(O)=C3C(=O)c4c(O)cccc4[C@@](C)(O)[C@H]3C[C@@H]12 [Tetracycline hydrochloride]	1.33 ± 0.62	1.06 ± 0.042	0.778	0.9721 ± 0.0096
Cc1cccc(C)c1NC(=O)C1CCCCN1C (stereo unspecified) [Mepivacaine hydrochloride]	0.751 ± 0.32	1.06 ± 0.058	0.917	0.991 ± 0.054
CN(C)C/C=C(/c1ccc(Br)cc1)c1cccnc1 [Zimelidine dihydrochloride monohydrate]	0.758 ± 0.25	0.9778 ± 0.0056	0.75	0.971 ± 0.055
CC(C(=O)O)c1ccc(N2Cc3ccccc3C2=O)cc1 (stereo unspecified) [Indoprofen]	2.27 ± 0.52	0.658 ± 0.069	0.2	1.3 ± 0.1
CCCCC(C)(O)C/C=C/[C@H]1[C@H](O)CC(=O)[C@@H]1CCCCCCC(=O)OC (mixture of isomers) [Misoprostol]	0.763 ± 0.35	0.959 ± 0.024	1	0.985 ± 0.04
CCCNCC(O)COc1ccccc1C(=O)CCc1ccccc1 (stereo unspecified) [Propafenone hydrochloride]	1.06 ± 0.39	1.05 ± 0.0038	0.818	1.13 ± 0.035
C=CC[N@@+]12CC[C@@]34c5ccccc5N5/C=C6/[C@H]7C[C@H]8[C@@]9(CC[N@@+]8(CC=C)C/C7=C/CO)c7ccccc7N(/C=C(/[C@@H](C[C@@H]31)/C(=C\CO)C2)[C@H]54)[C@@H]69 [Alcuronium chloride]	1.23 ± 0.57	1.03 ± 0.052	0.833	0.958 ± 0.03
CC(=O)Nc1ccc(O)cc1 [Acetaminophen]	0.86 ± 0.31	0.987 ± 0.037	1	0.9829 ± 0.0034
CCCCOc1ccc(CC(=O)NO)cc1 [Bufexamac]	1.11 ± 0.37	1.015 ± 0.0014	0.75	0.9927 ± 0.0019
C[C@H](N)[C@H](O)c1cccc(O)c1 [Metaraminol bitartrate]	0.797 ± 0.44	0.961 ± 0.083	0.667	0.771 ± 0.017
CN(C)CCOC(c1ccccc1)c1ccccc1 [Diphenhydramine hydrochloride]	0.907 ± 0.28	1.03 ± 0.0021	0.75	0.942 ± 0.016
Cc1cccc(C)c1OCC(C)N (stereo unspecified) [Mexiletine hydrochloride]	0.9 ± 0.27	0.98 ± 0.033	0.917	0.98 ± 0.041
Cc1c(NC(C)C)c(=O)n(-c2ccccc2)n1C [Isopyrin hydrochloride]	1.1 ± 0.6	1.04 ± 0.016	0.917	0.974 ± 0.022
CC(=O)NCCCS(=O)(=O)O [Acamprosate calcium]	1.02 ± 0.41	1.02 ± 0.022	0.75	0.991 ± 0.053
COCC1=C(C(=O)OC(C)OC(=O)OC(C)C)N2C(=O)[C@@H](NC(=O)/C(=N\OC)c3csc(N)n3)[C@H]2SC1 (stereo partly specified) [Cefpodoxime proxetil]	1.06 ± 0.52	0.893 ± 0.055	1	1.05 ± 0.054
CC[C@H](c1ccc(O)cc1)[C@@H](CC)c1ccc(O)cc1 [Hexestrol]	1.04 ± 0.38	0.94 ± 0.029	0.25	1.22 ± 0.08
CC1=Nc2ccc(Cl)cc2S(=O)(=O)N1 [Diazoxide]	0.743 ± 0.26	1.03 ± 0.029	0.833	0.942 ± 0.035
CC(CN(C)C)CN1c2ccccc2CCc2ccccc21 (stereo unspecified) [Trimipramine maleate salt]	0.996 ± 0.29	1.06 ± 0.087	0.833	0.972 ± 0.048
